This passage reports outcome results from PubChem BioAssay.

Results with a measured potency or affinity are listed apart. Calls of active or inactive are those of the source.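 The calls were made as follows: active = signal drop whose fitted half-maximal concentration is at most twice the top valid dose, in every test run; inconclusive = mixed calls across runs, poor fit, or flat 30 to 70% inhibition; inactive = wrong direction, flat within 30%, or potency beyond limit.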

The nature of the experiment: RMG-1 ovarian cancer cell viability loss – cherry-pick, dose response (AID 687029).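 Also: cells exposed to compound for 96 hours.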 To be noted: RMG-1 viability, CellTiterGlo ATP luminescence, 96 h; series mostly up to 35 µM. (In general: ATP-based viability assays read luminescence as a measure of living cells.)
Take `C[C@@H]1CN([C@H](C)CO)C(=O)c2cc(NC(=O)Nc3ccc(F)cc3)ccc2O[C@@H](C)CCCCO[C@H]1CN(C)C(=O)NC1CCCCC1`: the molecule was called inactive. Turning to `Cc1ccc(S(=O)(=O)Nc2ccc3c(c2)C(=O)N([C@H](C)CO)C[C@@H](C)[C@H](CN(C)Cc2ccc(Cl)c(Cl)c2)OCCCC[C@H](C)O3)cc1`, the molecule was classed as inactive. Take `COc1ccc(S(=O)(=O)Nc2ccc3c(c2)CC(=O)N([C@@H](C)CO)C[C@@H](C)[C@H](CN(C)Cc2ccc(C(F)(F)F)cc2)O3)cc1`: the outcome was inactive. Consider `C[C@@H]1CCCCO[C@@H](CN(C)C(=O)c2ccccc2)[C@H](C)CN([C@H](C)CO)C(=O)c2cc(NC(=O)Nc3ccc(C(F)(F)F)cc3)ccc2O1`, for which the outcome was inactive.

Regarding `O=C(Cc1ccccc1)N1CC[C@H]2[C@H](CO)Nc3ccc(C4=CCCCC4)cc3[C@H]21`, the outcome was inactive. Turning to `C[C@@H]1CCCCO[C@H](CN(C)CC2CCCCC2)[C@H](C)CN([C@@H](C)CO)C(=O)c2cc(NC(=O)Nc3ccccc3)ccc2O1`, the outcome was inactive. Under `C[C@@H]1CN([C@H](C)CO)C(=O)c2cc(NC(=O)Nc3ccc(C(F)(F)F)cc3)ccc2O[C@@H](C)CCCCO[C@H]1CN(C)C(=O)NC1CCCCC1` stands “inactive”; under `C[C@H]1CN([C@@H](C)CO)S(=O)(=O)c2ccc(C#Cc3ccc(F)cc3)cc2O[C@@H]1CN(C)C(=O)NC1CCCCC1`, “inactive”; under `C[C@@H](O)C#Cc1ccc2c(c1)O[C@H](CN(C)Cc1ccc(-c3ccccc3)cc1)[C@@H](C)CN([C@@H](C)CO)S2(=O)=O`, “inactive”. As to `C[C@H]1CCCCO[C@H](CN(C)S(=O)(=O)c2ccc(F)cc2)[C@@H](C)CN([C@@H](C)CO)C(=O)c2cc(NS(=O)(=O)c3ccc(Cl)cc3)ccc2O1`, the outcome was inactive. The same measure for `C[C@@H]1CN([C@H](C)CO)C(=O)c2cc(NC(=O)Nc3ccc(C(F)(F)F)cc3)ccc2O[C@@H](C)CCCCO[C@H]1CN(C)S(=O)(=O)c1ccc(Cl)cc1`: “inactive”; for `C[C@@H]1CN([C@H](C)CO)C(=O)c2cc(NS(=O)(=O)c3ccccc3)ccc2O[C@@H](C)CCCCO[C@@H]1CN(C)CC1CCCCC1`: “inactive”. Under `C[C@@H]1CN([C@H](C)CO)C(=O)c2cc(NC(=O)Nc3ccc(C(F)(F)F)cc3)ccc2O[C@@H](C)CCCCO[C@H]1CN(C)S(=O)(=O)c1ccccc1` stands “inactive”. Under `C[C@@H]1CN([C@@H](C)CO)C(=O)c2cc(NS(=O)(=O)c3cccs3)ccc2O[C@@H](C)CCCCO[C@H]1CN(C)Cc1ccc(C(F)(F)F)cc1` stands “inactive”; under `C[C@@H]1CCCCO[C@@H](CN(C)C(=O)Nc2ccc(C(F)(F)F)cc2)[C@H](C)CN([C@H](C)CO)C(=O)c2cc(NS(=O)(=O)c3ccc(F)cc3)ccc2O1`, “inactive”. In the case of `Cc1ccc(S(=O)(=O)N(C)C[C@H]2Oc3cc(C#Cc4ccncc4)ccc3S(=O)(=O)N([C@H](C)CO)C[C@H]2C)cc1`, the molecule was classed as inactive. For the molecule `C[C@@H]1CN([C@H](C)CO)C(=O)c2cc(NC(=O)Nc3ccccc3)ccc2O[C@@H](C)CCCCO[C@H]1CN(C)C(=O)Nc1ccc(C(F)(F)F)cc1`, the result was inactive. For `O=C(Nc1ccc(C(F)(F)F)cc1)Nc1ccc2c(c1)[C@@H]1C[C@H](CC(=O)N3CCc4ccccc4C3)O[C@H](CO)[C@@H]1O2`, the molecule was classed as inactive.

Consider `CC(C)CC1NC(=S)N(Cc2ccccc2)C1=O` (centres undefined), for which the molecule was called inactive. As for `C[C@H](CO)N1C[C@H](C)[C@H](CN(C)Cc2ccc(C(F)(F)F)cc2)OCCCC[C@H](C)Oc2ccc(NC(=O)NC3CCCCC3)cc2C1=O`, the molecule was called inactive. In the case of `C[C@@H]1CN([C@H](C)CO)C(=O)c2cc(NC(=O)c3ccccc3)ccc2O[C@@H](C)CCCCO[C@@H]1CN(C)Cc1ccc(C(F)(F)F)cc1`, the molecule was classed as inactive.

As to `COc1ccccc1C(=O)Nc1ccc2c(c1)C(=O)N(C)[C@@H]1CC[C@@H](CC(=O)NCc3ccc(Cl)c(Cl)c3)O[C@H]1CO2`, the molecule was classed as inactive. The same measure for `C[C@@H]1CN([C@H](C)CO)S(=O)(=O)c2ccc(C#CC3CCCC3)cc2O[C@H]1CN(C)Cc1cccnc1`: “inactive”. As for `C[C@H]1CN([C@@H](C)CO)C(=O)Cc2cc(NC(=O)NC3CCCCC3)ccc2O[C@H]1CN(C)Cc1ccc(-c2ccccc2)cc1`, the result was inactive.

For `C[C@H](CO)N1C[C@H](C)[C@H](CN(C)Cc2ccc(C(F)(F)F)cc2)OCCCC[C@H](C)Oc2ccc(NS(=O)(=O)c3ccc(F)cc3)cc2C1=O`, the outcome was inactive. The same measure for `COc1ccc(-c2ccc3c(c2)[C@@H]2[C@@H](CCN2S(=O)(=O)c2ccc(OC)cc2)[C@@H](CO)N3C)cc1`: “inactive”; for `C[C@@H]1CCCCO[C@H](CN(C)C(=O)Nc2ccc(C(F)(F)F)cc2)[C@@H](C)CN([C@@H](C)CO)C(=O)c2cc(NC(=O)Nc3ccc(C(F)(F)F)cc3)ccc2O1`: “inactive”.

In the case of `CC(C)NC(=O)N(C)C[C@H]1OCCCC[C@@H](C)Oc2ccc(NC(=O)Nc3ccc(C(F)(F)F)cc3)cc2C(=O)N([C@@H](C)CO)C[C@H]1C`, the result was inactive. The same measure for `C[C@@H]1CN([C@H](C)CO)C(=O)c2cc(NC(=O)Nc3cccc4ccccc34)ccc2O[C@@H]1CN(C)C(=O)Nc1cccc2ccccc12`: “inactive”; for `C[C@@H]1CN([C@H](C)CO)C(=O)c2cccc(NC(=O)Nc3cccc4ccccc34)c2O[C@@H]1CN(C)S(=O)(=O)c1ccc(Cl)cc1`: “inactive”; for `C[C@H]1CCCCO[C@H](CN(C)Cc2ccc(C(F)(F)F)cc2)[C@@H](C)CN([C@@H](C)CO)C(=O)c2cc(NS(=O)(=O)c3ccc(F)cc3)ccc2O1`: “inactive”. In the case of `C[C@@H]1CN([C@H](C)CO)C(=O)c2cc(NC(=O)Nc3ccc(F)cc3)ccc2O[C@@H](C)CCCCO[C@@H]1CN(C)Cc1ccc(Cl)c(Cl)c1`, the outcome was inactive. Turning to `C[C@H](CO)N1C[C@H](C)[C@@H](CN(C)S(=O)(=O)c2cccc(F)c2)OCc2ccccc2-c2c(n(C)c3ccccc23)C1=O`, the result was inactive. Turning to `C[C@@H]1CN([C@H](C)CO)C(=O)c2cc(NC(=O)Cc3ccccc3)ccc2O[C@@H](C)CCCCO[C@@H]1CN(C)Cc1ccc(C(F)(F)F)cc1`, the call was inactive. Regarding `C[C@@H]1CN([C@H](C)CO)C(=O)CCCn2cc(nn2)CO[C@H]1CN(C)C(=O)Nc1ccc(-c2cccs2)cc1`, the molecule was classed as inactive.

With `C[C@H]1CCCCO[C@H](CN(C)C(=O)C2CCCCC2)[C@@H](C)CN([C@@H](C)CO)C(=O)c2cc(NS(=O)(=O)c3ccc(Cl)cc3)ccc2O1`, the molecule was classed as inactive. For `C[C@@H]1CCCCO[C@@H](CN(C)S(=O)(=O)c2ccc(F)cc2)[C@H](C)CN([C@H](C)CO)C(=O)c2cc(NS(=O)(=O)c3ccc(Cl)cc3)ccc2O1`, the call was inactive. Turning to `Cc1noc(C)c1S(=O)(=O)Nc1ccc2c(c1)C(=O)N([C@H](C)CO)C[C@@H](C)[C@H](CN(C)C(=O)Nc1ccc(C(F)(F)F)cc1)OCCCC[C@@H](C)O2`, the call was inactive. The same measure for `C[C@@H]1CCCCO[C@H](CN(C)Cc2ccc(C(F)(F)F)cc2)[C@H](C)CN([C@@H](C)CO)C(=O)c2cc(NS(=O)(=O)c3ccc(Cl)cc3)ccc2O1`: “inactive”.
